# Source: PubChem BioAssay
# Assay: small-molecule binders of probe aNOTCH2, primary screen, biochemical, small-molecule microarray, 635/667 nm fluorescence (AID 1121);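 also: score merges feature fluorescence read at 667 nm with its signal to noise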
# Conditions: higher = more signal
row,SMILES,composite z-score
1,O=C1O[C@@H](c2ccccc2)[C@@H](c2ccccc2)N2[C@@H](c3ccc(OCCO)cc3)[C@]3(C(=O)Nc4ccc(C#CC5=CCCCC5)cc43)[C@@H](C(=O)N3CCCCCCC3)[C@H]12,0.988
2,CN1C(=O)C2C=CC(C(O)c3ccccc3)N(N3CCCCC3)C2C1=O (stereo not given),0.0521
3,C[C@H]1C2[C@H](Cc3ccccc3)NC(=O)[C@]23C(=O)NCC(=O)N2CCC[C@H]2C(=O)NC/C=C/CCC/C=C/C3[C@@H]2O[C@]12C (stereo not given in full),-0.179
4,NC(=O)NCC#Cc1ccc2c(c1)[C@]1(C(=O)N2)[C@H](C(=O)O)[C@H]2C(=O)O[C@H](c3ccccc3)[C@H](c3ccccc3)N2[C@@H]1c1ccc(O)cc1,0.314
5,O=C(O)C1N=C(c2ccc(OCCCO)cc2)N(c2ccccc2)O1 (stereo not given),-0.037
6,CN(C)CCCCCCNC(=O)[C@@H]1C[C@@H]2C(=O)N[C@@H](CCCC[N+](C)(C)C)C(=O)N2[C@@H]1c1ccc(O)cc1,-0.231
7,O=C1OCC=C[C@H]2OC34C=CCN(CCN5CCOCC5)C(=O)[C@H]3N(CCO)C(=O)[C@@H]4[C@@H]12 (stereo not given in full),-0.208
8,CS(=O)(=O)CCOC(=O)C1=CC(CCCO)=CC(C2CC2)N(Cc2cc3c(cc2Br)OCO3)C=C1C(=O)OCCS(C)(=O)=O (stereo not given),-0.0322
9,CCCC=C(CCC)[C@@H](NS(=O)(=O)c1ccc(Cl)cc1)c1ccc(C(=O)OC)cc1,0.0703
10,[N-]=[N+]=Nc1ccccc1C[C@@]1(C(=O)N2CCCCC2)N=C(c2ccc(OCCCO)cc2)O[C@@H]1c1ccccc1N=[N+]=[N-],0.0564
11,O=C1O[C@H](c2ccccc2)[C@H](c2ccccc2)N2[C@H]1[C@@H](C(=O)NC[C@H](O)c1ccccc1)[C@]1(C(=O)Nc3ccc(C#CC4=CCCCC4)cc31)[C@H]2c1ccccc1OCCO,-0.0614
12,C=CCC(OC(C)=O)[C@@H]1[C@@H](N(Cc2cc3ccccc3o2)C(=O)Cc2ccc(OC)cc2)c2cc(OCCCO)ccc2N1C(=O)c1ccc2ccccc2c1 (stereo not given in full),-0.0652
13,O=C1[C@H]2C=C(I)[C@H](C[C@@H]2OCCCCO)[C@@]12CO2,-0.061
14,[N-]=[N+]=Nc1ccccc1C[C@]1(C(=O)NCC(O)CO)N=C(c2ccc(OCCCO)cc2)O[C@H]1c1ccccc1 (stereo not given in full),-0.14
15,O=C1O[C@H](c2ccccc2)[C@H](c2ccccc2)N2[C@H]1[C@@H](C(=O)NC[C@H](O)c1ccccc1)[C@]1(C(=O)Nc3ccccc31)[C@H]2c1ccc(O)cc1,-0.0629
16,CCN(CC)c1ccc(N2CC=CC34O[C@@H]5C=CCOC(=O)[C@@H]5[C@H]3C(=O)N(CCCCCCO)[C@@H]4C2=O)cc1 (stereo not given in full),-0.174
17,CC1CC/C=C\[C@H]2OC34C=CCN(c5ccc6ccccc6c5)C(=O)[C@H]3N(CCO)C(=O)[C@@H]4C2C(=O)O1 (stereo not given in full),-0.0903
18,CC=CC(O)C1C=CC2C(=O)N(C)C(=O)C2N1N(c1ccccc1)c1ccccc1 (stereo not given),0.0843
19,CCOC(=O)C1=CCC(c2ccc(F)cc2)N(S(=O)(=O)c2ccc(C)cc2)C1 (stereo not given),-0.113
20,O=C1C2C=CC(C(O)C=Cc3ccc([N+](=O)[O-])cc3)N(Nc3ccccc3F)C2C(=O)N1c1ccccc1 (stereo not given),-0.147
21,C=CCN1Cc2ccccc2[C@@H]2OC(c3ccc(OCCCO)cc3)=N[C@]2(CCS(=O)(=O)c2ccccc2)C1=O,-0.0664
22,O=C(CS)NCCCCCNC(=O)[C@H]1C[C@H]2C(=O)NCC(=O)N2[C@H]1c1ccc(O)cc1,-0.185
23,[N-]=[N+]=NCc1ccccc1[C@@H]1OC(c2ccc(OCCCO)cc2)=N[C@]1(CCS(=O)(=O)c1ccccc1)C(N)=O,0.0703
24,C=CCN1C(=O)[C@]2(Cc3ccccc3)N=C(c3ccc(OCCCO)cc3)O[C@@H]2c2ccccc21,-0.0029
25,O=C1OCCC/C=C\[C@H]2OC34C=CCN(c5ccc6ccccc6c5)C(=O)[C@H]3N(CCCCCO)C(=O)[C@@H]4C12 (stereo not given in full),-0.182
26,CCOc1cc(C(O)C2C=CC3C(=O)N(c4ccccc4)C(=O)C3N2Nc2ccc(C(C)C)cc2)ccc1O (stereo not given),-0.0274
27,[N-]=[N+]=Nc1ccccc1C[C@]1(C(=O)N2CCCCC2)COC(c2ccc(OCCCO)cc2)=N1,-0.124
28,C=C(C(=O)CC[C@H](OC(C)=O)c1ccccc1OCCO)C(C)C,-0.0325
29,Cc1ccc(S[C@]2(C(=O)O)CC(=O)N(C(C)C)[C@@H]2c2ccc(CO)cc2)cc1,-0.107
30,CN(C)C(=O)[C@]1(Cc2ccccc2)N=C(c2ccc(OCCCO)cc2)O[C@@H]1c1ccccc1N=[N+]=[N-],-0.0145
